Screening results deposited in PubChem BioAssay by National Center for Advancing Translational Sciences (NCATS).
In the library only some 2.4% were active in any assay of this set; here they are far more common.
FEN1 inh: human FEN1 inhibition | P39748 | Recombinant FEN1 flap cleavage, fluorescence, 15 min | Potency, µM (top dose mostly 114 µM), for the others: at the top dose activity change, negative = inhibition, most hits filed as inhibitors | hit rate 0.35% among 390,000; further: on the % scale 0 is the no-effect control and ±100 the full control effect; nearly all actives have a fitted effect of over 65% in size
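Steps: FEN1 (10 nM) dispensed; compound added by pin tool; 15 min at room temperature; substrate added to 50 nM final; reads at 0 min and 15 min; data normalized and fitted (four-parameter Hill).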
Pol kappa inh: blocks human DNA polymerase kappa activity | Q9UBT6 | purified Pol kappa, fluorescent DNA synthesis assay, 10 min | Potency, µM (top dose mostly 107 µM), inactives show at the highest dose activity, negative = inhibition, hits mostly inhibitors | hit rate 0.53% among 400,000 | AID 588579; further: on the % scale 0 is the no-effect control and ±100 the full control effect
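Enzyme at 10 nM met test compounds for 15 min at room temperature. Substrate addition (50 nM final) began the reaction, which was monitored by fluorescence at 0 and 10 min.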
POLI inh: inhibitors of human DNA polymerase iota. Q9UNA4. Pol iota fluorescent replication assay, 10 min. Potency, µM (top dose mostly 115 µM), inactives show at the top dose activity, negative = inhibition, most hits filed as inhibitors. hit rate 1% among 390,000
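Fluorescent replication assay read twice, at 0 min and 10 min after adding 50 nM (final) substrate. Enzyme (10 nM) and compounds were first incubated 15 min at room temperature; enzyme-free buffer wells were negative controls.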
Pol eta inh: inhibitors of human DNA polymerase eta | Q9Y253 | recombinant Pol eta, fluorescent DNA replication assay | Potency, µM (titrated, usually from 114 µM), for the others: at the highest dose activity change, negative = inhibition, actives largely listed as inhibitors | hit rate 1.2% among 390,000 | AID 588591; further: on the % scale 0 is the no-effect control and ±100 the full control effect
Target sequence (Q9Y253 whole entry, looked up): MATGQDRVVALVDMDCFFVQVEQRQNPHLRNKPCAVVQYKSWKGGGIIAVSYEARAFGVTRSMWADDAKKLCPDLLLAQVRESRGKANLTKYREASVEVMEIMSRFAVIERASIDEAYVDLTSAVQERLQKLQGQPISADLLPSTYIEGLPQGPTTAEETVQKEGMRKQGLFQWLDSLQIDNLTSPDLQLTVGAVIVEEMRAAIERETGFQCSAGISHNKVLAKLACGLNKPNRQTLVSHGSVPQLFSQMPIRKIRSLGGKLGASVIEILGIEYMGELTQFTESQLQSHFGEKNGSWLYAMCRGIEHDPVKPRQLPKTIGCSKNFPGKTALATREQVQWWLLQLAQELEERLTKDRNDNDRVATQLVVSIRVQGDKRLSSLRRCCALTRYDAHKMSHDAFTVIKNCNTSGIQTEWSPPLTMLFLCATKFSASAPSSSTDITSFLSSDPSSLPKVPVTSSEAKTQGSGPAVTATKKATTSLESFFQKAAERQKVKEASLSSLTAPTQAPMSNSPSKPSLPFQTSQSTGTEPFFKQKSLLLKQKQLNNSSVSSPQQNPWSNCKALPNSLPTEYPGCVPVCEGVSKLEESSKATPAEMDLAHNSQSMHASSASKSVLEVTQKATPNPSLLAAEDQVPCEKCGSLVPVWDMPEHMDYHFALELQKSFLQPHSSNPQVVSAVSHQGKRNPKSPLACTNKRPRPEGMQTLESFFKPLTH
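Pol eta at 10 nM preincubated with compounds 15 min at room temperature; reaction started with fluorescent substrate (50 nM final) and read kinetically at 0 and 10 min.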
WRN helicase inh: blocks human WRN helicase. Q14191. WRN helicase unwinding, fluorescent forked duplex, kinetic. Potency, µM (titrated, usually from 114 µM), for the others: at the top dose activity change, negative = inhibition, actives largely listed as inhibitors. hit rate 0.46% among 360,000. AID 651768; further: on the % scale 0 is the no-effect control and ±100 the full control effect; nearly all actives have a fitted effect of over 55% in size
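WRN at 20 nM final preincubated with compound 15 min at room temperature; reaction started with 100 nM fluorophore/quencher forked duplex oligonucleotide and 2 mM ATP final. Unwinding followed kinetically by red fluorescence (ex 525, em 598 nm).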
Pol beta inh: inhibitors of human DNA polymerase beta. P06746. Pol beta primer extension/strand displacement, fluorescence kinetic. Potency, µM (top dose mostly 114 µM), inactives show at the top dose activity change, negative = inhibition, hits mostly inhibitors. hit rate 1.3% among 340,000. AID 485314; further: on the % scale 0 is the no-effect control and ±100 the full control effect
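Kinetic readout of DNA synthesis with strand displacement by Pol beta. Compound and 10 nM enzyme sit 15 min at room temperature; 50 nM substrate starts the reaction, read immediately and at 10 min.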
* hit, by the source's call; ? = inconclusive; . = not tested or not shown; ! = a repeat was not active; [ ] = dose if it differs, or a comment. The call rests on the fitted dose curve; in most records, active means well fitted curve in the direction sought with a large enough effect; inconclusive means small, poorly fitted or top-dose-only effect, or another doubt; inactive means no such curve, though single readings can be large; an effect the other way counts as inactive or inconclusive. Potency means the concentration at half of the fitted maximal effect.

SMILES | FEN1 inh | Pol kappa inh | POLI inh | Pol eta inh | WRN helicase inh | Pol beta inh
Cc1nc(S/C(=C/c2ccc(-c3ccc(Cl)cc3)o2)C(=O)O)n[nH]1 | -3% | -21% | -5% | 25µM* | -18% | 18%
CCc1ccc(OCC(=O)Nc2ccc(Cl)c(-c3nc4ncccc4o3)c2)cc1 | 4% | -4% | -9% | . | . | -17%
O=C(O)c1ccc(S(=O)(=O)c2ccc3c(c2)C(=O)N(NC(=O)c2ccc(O)cc2)C3=O)cc1 | 0% | -9% | 75% | -4% | -3%[57.1 µM] | 28µM*
CC[N+](C)(C)c1ccc(/C=C/c2ccnc3ccccc23)cc1 | 40µM* | ? | 79µM* | . | . | .
COC(=O)COc1ccc2c(c1)O/C(=C\c1ccco1)C2=O | 2% | -26% | ? | ? | ? | 32µM*
COc1cccc(-c2cc(=O)[nH][nH]2)c1 | 15% | -2% | ? | -6% | 5% | 2%
COc1cc(-c2c(-c3ccc4c(c3)OCO4)noc2-c2ccsc2)cc(OC)c1OC | 14% | 7% | 10% | . | . | .
CCCCC[C@H](O)/C=C/C1=C(CCCCCCC(=O)O)C(=O)CC1 | -3% | 50µM*! | 45µM* | 25µM* | ? | ?
NNc1ccccc1C(F)(F)F | -9% | -3% | 69% | 4% | ? | 20µM*
Cc1ccc(-c2ccc(/C=C3\SC(N4CCOCC4)=NC3=O)o2)cc1 | ? | -18% | 60% | ? | -10%[57.1 µM] | -11%
O=[N+]([O-])c1ccc2nc(-c3ccccc3)n(OCc3ccc(Cl)cc3)c2c1 | 1% | ? | -5% | 16µM* | -15%[57.1 µM] | 28µM*
CCSc1ncc(Cl)c(C(=O)Nc2nc3ccc(S(C)(=O)=O)cc3s2)n1 | 14% | -7% | 0% | . | . | 2%
Cc1ccc(S(=O)(=O)/N=C2/C=C(C3C(=O)CC(C)(C)CC3=O)C(=O)c3ccccc32)cc1 | -16% | -25% | ? | -12% | 17µM* | ?
Cc1cc(C=O)c(C)n1-c1sc2c(c1C(=O)O)CCCC2 | 8% | -9% | 13% | ? | 0% | -6%
Oc1ccccc1C1=Nc2ncnn2C(c2ccc(F)cc2)C1 (centres undefined) | -16% | -8% | 2% | ? | ? | 32µM*
O=C1NC(=O)/C(=C\c2ccc(Br)o2)S1 | ? | 25µM* | ? | 22µM* | -34% | 18µM*
O=C(Cc1ccc(S(=O)(=O)N2CCOCC2)s1)Nc1ccc(N2CCOCC2)cc1 | 1% | 1% | 59% | -23% | -12% | 32µM*
Cc1ccc(S(=O)(=O)N2CCCCC2)cc1NC(=O)Cn1cnnn1 | 13% | -6% | 26% | -4% | -8% | 11%
Cc1ccc(NC(=O)c2cccc(NC(=O)/C=C/c3ccco3)c2)cc1C | -6% | -18% | ? | ? | -8%[11.6 µM] | ?
Cc1ccc(S(=O)(=O)Cc2ccc(C(=O)N3CCN(c4cc(C)ccc4C)CC3)o2)cc1 | -4% | -25% | ? | -7% | -17% | 40µM*
COc1cccc(/C=C2\SC(=S)N(CCCC(=O)Nc3ccc(C(=O)O)cc3)C2=O)c1 | 3% | -8% | -25% | ? | 2% | 20%
Nc1ncccc1C(=O)OCC(=O)NC1CCCCCC1 | 15% | -26% | 23% | 79µM* | 0%[11.6 µM] | .
O=C(CNC(=O)/C=C/c1ccco1)N=Nc1c(O)[nH]c2ccccc12 | -3% | 7% | -5% | -11% | 0% | 8.9µM*
COc1cccc(NS(=O)(=O)c2ccc3[nH]cc(C(=O)N4CCCC4)c(=O)c3c2)c1 | 5% | -16% | -5% | -1% | . | ?
COc1ccc(-c2nc(CSCC(=O)NCCc3ccc(C)cc3)c(C)o2)cc1OC | 13% | -2% | 17% | 3% | . | -3%
SMILES | FEN1 inh | Pol kappa inh | POLI inh | Pol eta inh | WRN helicase inh | Pol beta inh
O=C(Nc1ccccc1C(F)(F)F)NC1(C(=O)N2CCOCC2)CCCCC1 | -11% | 50µM* | 14µM* | ? | ? | .
COc1ccccc1CNC(=O)C(C)Sc1ccsc1[N+](=O)[O-] (centres undefined) | -4% | -31% | ? | 40µM* | -32% | 4%
COc1cccc2cc(C(=O)C3=C(O)C(=O)N(Cc4ccco4)C3c3cccnc3)oc12 (centres undefined) | -7% | -12% | 4% | 3.5µM* | -10%[57.1 µM] | -1%
Cc1ccc(CSc2oc(-c3ccco3)nc2S(=O)(=O)c2ccc(Br)cc2)cc1 | -17% | ? | 56µM* | -9% | . | -27%
CC1(C)Cc2nc3sc4c(=O)n(CC(=O)NCc5ccccc5)cnc4c3cc2CO1 | 6% | -1% | 24% | -15% | 9% | 6%
O=S(=O)(c1ccc(Cl)cc1)N1CCN(c2nc(-c3ccccc3)nc3ccccc23)CC1 | -22% | 6% | -1% | . | . | .
S=c1nc[nH]c2n[nH]nc12 | -5% | 1% | -5% | . | . | .
O=C(C1=C(O)C(=O)N(Cc2ccco2)C1c1cccnc1)c1cc2ccccc2o1 (centres undefined) | -10% | -23% | ? | ? | -32% | 7%
CCc1ccc(NC(=O)c2cc3nc(-c4ccc(C)cc4)cc(C(F)(F)F)n3n2)cc1 | -1% | -20% | 14% | -10% | . | 3%
c1ccc(-c2nc3nonc3c3nc4ccccc4n23)cc1 | -6% | -3% | 23% | -2% | -23% | 45µM*
O=C(O)c1cc2cc(Cl)cc(Cl)c2oc1=O | -5% | ? | ? | ? | -34% | 79µM*
COc1ccccc1-c1cncnc1NCc1cccs1 | . | 5%[60.1 µM] | . | . | . | .
O=C(O)C1Oc2ccccc2C1c1ccccc1 (centres undefined) | -13% | -2% | 13% | -6% | 0% | .
Cc1cnc(CNc2nc(-c3ccccc3Cl)nc3ccccc23)cn1 | . | -3%[60.1 µM] | . | . | . | .
Cc1ccc(NC(=O)CSc2nnc(-c3cc4occc4n3C)n2-c2ccccc2C)c(C)c1 | -11% | -11% | 6% | -17% | . | 20%
CCC(c1ccccc1)C(CC)c1cc(O)c(O)c(O)c1 (centres undefined) | -16% | -5% | ? | -21% | 45µM* | .
CCn1c2ccccc2c2nnc(SCc3ccc(C(=O)OC)o3)nc21 | -9% | -6% | 3% | -10% | -11% | 35µM*
